Experimental data reported in PubChem BioAssay (NCI).
The panel holds about 79,000 compounds, 15% with a hit somewhere; the sample as a whole holds those more often. The source made the active and inactive calls. No stated cut-off is given here; in the data, active means growth inhibition above about 70%; inactive means the rest.

Legend:
[1] = NCI Yeast Anticancer Drug Screen. Data for the rad50 strain (AID 155);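 further: 0% = growth of vehicle-only cultures of the same strain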; conditions: S. cerevisiae rad50 strain growth inhibition, hits give high values
Method in brief: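 Cells are treated with compound, grown, and their growth is then scored against vehicle-only cultures of the same repair-deficient yeast strain.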

[2] = NCI Yeast Anticancer Drug Screen. Data for the mec2-1 strain (AID 157); conditions: S. cerevisiae mec2-1 strain, hits give high values
Method in brief: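 mec2-1 yeast strain, carrying an alteration in DNA damage repair or cell cycle control, was exposed to compounds; growth inhibition was measured relative to vehicle-treated controls.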

[3] = NCI Yeast Anticancer Drug Screen. Data for the sgs1 mgt1 strain (AID 161);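 further: 0% = growth of cultures given vehicle only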; conditions: S. cerevisiae sgs1 mgt1 strain, hits give high values
Method in brief: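 Percent growth inhibition was derived by comparing compound-exposed mutant yeast with vehicle-exposed cultures. The strain carries alterations in DNA damage repair.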

[4] = NCI Yeast Anticancer Drug Screen. Data for the cln2 rad14 strain (AID 165);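 further: 0% = growth equal to vehicle treated cultures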; conditions: S. cerevisiae cln2 rad14 strain, hits give high values
Method in brief: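 Yeast carrying cln2 and rad14 alterations (cell cycle control and DNA damage repair) were exposed to compounds. Growth inhibition was measured against vehicle-treated controls.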

[5] = NCI Yeast Anticancer Drug Screen. Data for the bub3 strain (AID 167); conditions: S. cerevisiae bub3 mutant strain, hits give high values
Method in brief: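 Part of a panel of yeast mutants defective in DNA damage repair or cell cycle regulation. Each strain is grown with compound, and inhibition is calculated relative to solvent-treated cultures.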

[6] = NCI Yeast Anticancer Drug Screen. Data for the mlh1 rad18 strain (AID 175); conditions: S. cerevisiae mlh1 rad18 strain growth inhibition, hits give high values
Method in brief: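 Growth inhibition of the yeast strain was measured after compound exposure and expressed relative to vehicle-treated controls. The strain carries defined defects in DNA damage repair.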

[7] = at 5.0 µM (retest, dose inferred, filed as 0.5)
[8] = at 50.0 µM (retest, dose inferred, filed as 5.0)

Measured: growth inhibition

Oc1ccc2cc(Br)ccc2c1
inactive: [1]; [7] 8% | [1]; at 50.0 µM 54.1% | [2]; [7] 0% | [3]; [7] 2% | [3]; at 50.0 µM 45.1% | [4]; [7] -2% | [4]; at 50.0 µM 56.4% | [5]; [7] 4% | [6]; [7] 3%
active: [1]; [8] 98% | [2]; [8] 99% | [2]; at 50.0 µM 99% | [3]; [8] 97% | [4]; [8] 98% | [5]; [8] 99% | [5]; at 50.0 µM 99% | [6]; [8] 99% | [6]; at 50.0 µM 98.8%

CCC1=CCC2C(=O)c3cc4ccccc4cc3C(=O)C2C1 (stereo not given)
inactive: [1]; [7] 11% | [1]; [8] 26% | [2]; [7] 11% | [2]; [8] 64% | [3]; [7] 9% | [3]; [8] -4% | [4]; [7] 2% | [4]; [8] 20% | [4]; at 50.0 µM 37.5% | [5]; [7] 10% | [5]; [8] 61% | [6]; [7] 7% | [6]; [8] 46%
active: [1]; at 50.0 µM 89.3% | [2]; at 50.0 µM 96.2% | [3]; at 50.0 µM 89.6% | [5]; at 50.0 µM 93% | [6]; at 50.0 µM 94.8%

CCOC(=O)N1CCN(C(=S)N/N=C(\C)c2ncccn2)CC1
inactive: [1]; [7] 4% | [2]; [7] 9% | [3]; [7] -5% | [4]; [7] -40% | [5]; [7] -22% | [6]; [7] -4%
active: [1]; [8] 99% | [1]; at 50.0 µM 99.4% | [2]; [8] 99% | [2]; at 50.0 µM 99.7% | [3]; [8] 99% | [3]; at 50.0 µM 99.4% | [4]; [8] 99% | [4]; at 50.0 µM 99.1% | [5]; [8] 99% | [5]; at 50.0 µM 99.5% | [6]; [8] 99% | [6]; at 50.0 µM 99.2%

Cc1ccc(S(=O)(=O)CC2COC(CS(=O)(=O)c3ccc(C)cc3)CO2)cc1 (stereo not given)
inactive: [1]; [7] 2% | [1]; [8] 3% | [1]; at 50.0 µM -14.7% | [2]; [7] 1% | [2]; [8] 6% | [2]; at 50.0 µM 33.7% | [3]; [7] 10% | [3]; [8] -6% | [3]; at 50.0 µM 3% | [4]; [7] 8% | [4]; [8] 5% | [4]; at 50.0 µM 33.1% | [5]; [7] 2% | [5]; [8] 11% | [5]; at 50.0 µM 66.4% | [6]; [7] -2% | [6]; [8] 1% | [6]; at 50.0 µM 28.8%

O=C1CSC(c2ccc([N+](=O)[O-])cc2)N1c1ccc(-c2ccc(-n3c(-c4ccccc4)nc4ccccc4c3=O)cc2)cc1 (stereo not given)
inactive: [1]; [7] -1% | [2]; [7] 13% | [3]; [7] 14% | [4]; [7] 31% | [5]; [7] -14% | [6]; [7] 19%
active: [1]; [8] 91% | [1]; at 50.0 µM 85.2% | [2]; [8] 79% | [2]; at 50.0 µM 84.4% | [3]; [8] 93% | [3]; at 50.0 µM 94% | [4]; [8] 75% | [4]; at 50.0 µM 72.5% | [5]; [8] 95% | [5]; at 50.0 µM 95.2% | [6]; [8] 96% | [6]; at 50.0 µM 94.8%

CN(C)CCCNCC(=O)Nc1ccc(S(=O)(=O)c2ccc(NC(=O)CNCCCN(C)C)cc2)cc1
active: [1]; [8] 92% | [1]; at 50.0 µM 95.2% | [2]; [8] 97% | [3]; [8] 95% | [3]; at 50.0 µM 97.2% | [4]; at 50.0 µM 78.1% | [5]; [8] 89% | [6]; [8] 96% | [6]; at 50.0 µM 90.2%
inactive: [1]; [7] 2% | [2]; [7] -2% | [2]; at 50.0 µM 58.7% | [3]; [7] -11% | [4]; [7] 7% | [4]; [8] 66% | [5]; [7] 2% | [5]; at 50.0 µM 30.2% | [6]; [7] 3%

O=C1C=CC(=O)N1CCCCCCN1C(=O)C=CC1=O
inactive: [1]; [7] 19% | [2]; [7] 29% | [3]; [7] 32% | [4]; [7] 16% | [5]; [7] 20% | [6]; [7] 38%
active: [1]; [8] 99% | [1]; at 50.0 µM 99% | [2]; [8] 100% | [2]; at 50.0 µM 99.3% | [3]; [8] 99% | [3]; at 50.0 µM 98.8% | [4]; [8] 99% | [4]; at 50.0 µM 99.5% | [5]; [8] 97% | [5]; at 50.0 µM 99.5% | [6]; [8] 99% | [6]; at 50.0 µM 99.2%

OC(COc1ccc(Cl)cc1)COc1ccc(Cl)cc1
active: [1]; [8] 92% | [1]; at 50.0 µM 98.4% | [2]; [8] 91% | [2]; at 50.0 µM 99.4% | [3]; [8] 86% | [3]; at 50.0 µM 99.4% | [4]; [8] 86% | [4]; at 50.0 µM 99% | [5]; [8] 92% | [5]; at 50.0 µM 99.5% | [6]; [8] 93% | [6]; at 50.0 µM 99.3%
inactive: [1]; [7] 0% | [2]; [7] -3% | [3]; [7] -3% | [4]; [7] -19% | [5]; [7] -8% | [6]; [7] 0%

O=[N+]([O-])C1=Cc2ccccc2S(=O)(=O)CC1
active: [1]; [8] 93% | [1]; at 50.0 µM 92.9% | [2]; [8] 93% | [2]; at 50.0 µM 92.2% | [3]; [8] 95% | [3]; at 50.0 µM 92.7% | [4]; [8] 83% | [5]; [8] 85% | [5]; at 50.0 µM 90.5% | [6]; [8] 97% | [6]; at 50.0 µM 97.9%
inactive: [1]; [7] 6% | [2]; [7] 14% | [3]; [7] 14% | [4]; [7] -8% | [4]; at 50.0 µM 63.5% | [5]; [7] -24% | [6]; [7] 21%

CCCCCc1cccc(CC(=O)OCC)n1
inactive: [1]; [7] -161% | [1]; [8] -149% | [1]; at 50.0 µM -14.7% | [2]; [7] -50% | [2]; [8] -57% | [2]; at 50.0 µM -15.3% | [3]; [7] -66% | [3]; [8] -69% | [3]; at 50.0 µM -12.7% | [4]; [7] -58% | [4]; [8] -80% | [4]; at 50.0 µM 26.9% | [5]; [7] -66% | [5]; [8] -42% | [5]; at 50.0 µM -12.3% | [6]; [7] -127% | [6]; [8] -132% | [6]; at 50.0 µM -6.15%
